The supplement of paper PMC3334620
The full ranking holds about 33,000 sequences; the median of “E-score (-0.5 to 0.5)” is about -0.0034, and the highest 2% start at about 0.25. Shown is part of a subset that was picked to be rich in the highest values.

Molecular target: T1, Yap3 (UniProt P38749)
T1 sequence: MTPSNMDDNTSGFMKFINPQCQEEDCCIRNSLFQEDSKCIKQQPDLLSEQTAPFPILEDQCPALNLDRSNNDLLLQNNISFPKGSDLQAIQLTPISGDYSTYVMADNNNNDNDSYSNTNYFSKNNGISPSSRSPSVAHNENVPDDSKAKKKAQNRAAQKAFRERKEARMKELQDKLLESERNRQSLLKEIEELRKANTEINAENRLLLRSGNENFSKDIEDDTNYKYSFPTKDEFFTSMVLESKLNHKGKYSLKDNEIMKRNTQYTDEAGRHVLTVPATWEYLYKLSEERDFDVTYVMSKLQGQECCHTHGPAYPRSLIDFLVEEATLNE
Assay: PBM E-score (8-mer binding enrichment) (E-score (-0.5 to 0.5)); higher = stronger / more preferred TF binding
Details: protein concentration: 100 nM; construct: GST-full length
Procedure: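 Universal 'all 10-mer' protein binding microarrays (Agilent AMADID 015681) probed with GST-tagged S. cerevisiae TFs (full-length or DBD) made by in vitro transcription/translation (PURExpress), about 100-200 nM. Bound TF was detected with fluorescent anti-GST. Each ungapped 8-mer (which stands for itself and its reverse complement) is scored by the PBM enrichment score (E-score), a modified Wilcoxon-Mann-Whitney statistic from -0.5 to +0.5, computed with the Universal PBM Analysis Suite. Scale: above 0.35 generally sequence-specific binding.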

Sequence	PBM E-score
CTACTGCC	-0.0886
CAATATGA	0.174
CTTTTACC	0.197
GCTAGGAC	-0.11
TACCACAA	0.123
AGAGAAAA	0.0508
ATGTACAA	0.0885
ACTTACGC	0.122
CACGCCAA	-0.0782
CTATTTGA	0.27
ATATAATG	0.2
ATTATGAA	0.261
GTTAATCA	0.256
CAATCAAA	0.0584
AATATCTA	0.0725
ATTCTTCA	0.0724
AAGGGTGA	-0.0745
AGGCCACA	-0.191
CCACCAGC	-0.0909
ATGTGCAA	0.059
CATCGCGA	0.112
ACTGAAAG	0.114
ACAAAAAA	0.234
ATTTATAC	0.302
CATGTAAG	0.155

Sequence	PBM E-score
ACATTCTG	-0.0885
GAAAATCC	0.0305
TAATTAGA	0.291
CGGATGAG	-0.0331
GTTTATAA	0.224
CATGTAAA	0.0358
AAAATGAA	0.208
ACCGTCGG	-0.163
AAAAGTTA	0.195
AATAAAGT	0.262
GGGTAGAC	-0.216
ATGGTTCC	0.0898
ATATTTTG	0.157
CTATTTAA	0.0559
CGCAATAG	0.105
CTCTGCAC	-0.173
ATTTAATA	0.302
GATATGAA	0.214
TAAAATCA	0.142
AGAAAGCA	0.232
ACAACCAG	0.0808
AAATATGA	0.224
CCTCAGGA	-0.184
AGAATTCT	0.124
GGTGCGGA	-0.0917

Sequence	PBM E-score
GATTTCCA	0.0257
CTTGGTGC	-0.023
ACGTAATG	0.354
AGTATTTA	0.16
AATGCCAG	-0.00344
ATTTAATC	0.212
CGCTAATA	0.0177
AATATGGG	0.0708
TGGCCACA	-0.0477
AATATCTC	0.263
TAGTATGA	0.255
AATTATTC	0.256
CCTTCTCG	-0.134
ACTAATCA	0.255
CTTTAGTA	0.0328
GCACTTAC	0.0227
AATTGGGC	0.0215
CTCATTAA	0.0548
GTTTGAGA	-0.0917
ATTTCGAA	0.261
ACTTGTCC	0.0688
ACTATATC	0.227
CAAGTTGG	0.106
ATCTGCGG	-0.0331
ATAAAAGG	-0.011

Sequence	PBM E-score
ATTCCTTG	-0.113
GTAGTTTA	0.203
AGTAATGC	0.13
CTTTTAAC	0.0122
GCGATTAA	0.216
GTCTTCGA	-0.122
GTACTAAA	0.21
ATTAATTA	0.241
CTAATAAC	0.15
ATTACACG	0.0795
AAGGTGCG	-0.131
AAAATATC	0.257
ATTTTCGG	0.109
AGCAATTC	0.134
AAAGAACC	0.0747
GATTACGC	0.108
CGTAGATA	0.0847
AGAAATTA	0.202
ATTACGCG	0.311
AAGGATTC	-0.129
AGTAACCC	-0.00628
CCTCAAGG	-0.145
CCTGATTA	0.18
AGATATTA	0.162
ACATCCAT	0.0624

Sequence	PBM E-score
GAAACGAC	0.123
ATTAATCC	0.0925
ACGTAATA	0.44
GGTTACGA	0.06
ATAAACAC	0.1
AAAAAATA	0.287
CCAACCGG	-0.193
ATTTAGCC	0.0798
CTAATTTA	0.19
CATGAACC	0.0622
GTTATAGA	0.0873
ACGTGAAA	0.211
GTTGTTTA	0.273
CTAATCAA	0.219
CAGTCTAC	-0.192
CTCAGCGC	-0.114
TTGTACAA	0.185
ATCCAACC	0.00913
ACCAGTTG	0.0294
ATTAGTGC	0.299
AGCTGTCG	-0.197
GATTTCCC	0.124
CATAGGCA	-0.0267
ATACCAAC	0.202
CTATCATA	0.12

Sequence	PBM E-score
AACGTAAT	0.353
CATTCACG	-0.0375
AACGGATA	0.255
AACGATAG	0.116
GTATTTTA	0.0831
ATTAGTGA	0.179
ATTGCTCA	-0.00161
CCATTTGA	-0.0292
CAAATTTA	0.203
TGCGACAA	-0.00108
GTGACTAA	0.262
TATTTCCA	0.00077
AGCGTCGA	0.124
ACTAAGAT	0.255
AGTCACGG	0.00648
AATAATGA	0.0556
ACAGCAGG	-0.126
GTTATTCA	0.193
CGTCGCGA	0.141
AAAATTAA	0.138
GGTACTGA	-0.124
AAAATTTT	0.246
AAATTACT	0.304
CGGGTAAC	-0.0884
AATTATCC	0.133

Sequence	PBM E-score
ACGCACGC	0.262
ATATCAAA	0.244
CTTAGGTC	-0.0924
CCTAGTCA	0.0001
AGAATGCG	0.0426
AGAAGATC	-0.0464
CAACATTG	0.115
ACGAAGAT	0.0321
AATAATCG	0.107
GTAGATTA	0.245
ATTGTTAA	0.17
TAAAAATA	0.26
ATAATTAG	0.347
ACCGCTGG	-0.16
AATATTCC	0.281
CATTTCCC	0.293
ACTAATAA	0.303
TCACGTAA	0.359
CTGTAAGC	-0.0121
CGGCGATC	-0.086
AAGAAGGG	-0.0033
CTTTGTTC	0.0752
AAAATCAA	0.19
CGAATATC	0.154
CCTCGTAG	-0.00114
